# The list is not random: actives were taken first. Their share in the collection is about 2.1%.
# TDP43 rescue: TDP-43 toxicity inhibition in yeast; AID 652104; 410,000 tested, 1.8% active; Potency, µM (highest dose often 46.1 µM), for inactives: top-dose growth rescue (activation), actives largely listed as activators; TDP-43 expressing yeast growth rescue, BacTiter-Glo, 24 h; further: % of control where 0% means no effect; nearly all actives have a fitted effect of over 50% in size
#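 Galactose-induced TDP-43 yeast, OD600=0.02, compound pinned; 24 hr, 30 deg C; BacTiter-Glo luminescence for growth. Inhibitors of TDP-43 toxicity read as activators.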
# aSyn rescue: rescues yeast growth from alpha-synuclein toxicity. Yeast expressing alpha-synuclein, growth rescue, BacTiter-Glo, 24 h. Potency, µM (highest dose often 46.1 µM), for the others: at the highest dose growth rescue (activation), most hits filed as activators. 370,000 tested, 0.14% active. AID 652106; further: % of control where 0% means no effect; nearly all actives have a fitted effect of over 65% in size
#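 Rescue of yeast growth: cells expressing toxic alpha-synuclein, induced in galactose at OD600 0.02, incubated with compound 24 h at 30 C. ATP luminescence quantified growth; inhibitors of toxicity appear as activators.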
# FUS suppressor: FUS proteinopathy suppression in yeast | AID 1347120 | S. cerevisiae FUS-expressing, growth rescue, OD600, 24 h | Potency, µM (doses to about 76.6 µM), usual class: activators | 390,000 tested, 0.24% active;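 further: plate controls were DMSO vehicle for no effect and reference control for full effect; nearly all actives have a fitted effect of over 55% in size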
#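 Restored growth of FUS-toxic S. cerevisiae, read as 600 nm absorbance after 24 h at 30C in galactose medium (starting OD 0.005). Controls CP55940 and DMSO.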
# Abeta yeast res: restores growth of yeast expressing A-beta42 peptide | yeast expressing A-beta42, growth rescue, OD600, 48 h; response scale: 0% DMSO, 100% iron-clioquinol control | 410,000 tested, 0.063% active | Potency, µM (titrated, usually from 46.1 µM), usual class: activators | AID 1347071; further: nearly all actives have a fitted effect of over 55% in size
#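 Yeast growth medium received pinned compounds, then yeast cells expressing toxic A-beta were added; plates incubated at 30 C for 48 hr. Growth read as absorbance at 600 nm, normalized to DMSO and equimolar FeCl3 plus clioquinol controls.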
# An asterisk follows results filed as active; i = inactive; ? = inconclusive; . = not tested or not shown; [ ] = another dose, or the depositor's remark. The call rests on the fitted dose curve; in most records, active means well fitted curve in the direction sought with a large enough effect; inconclusive means small, poorly fitted or top-dose-only effect, or another doubt; inactive means no such curve, though single readings can be large; an effect the other way counts as inactive or inconclusive. Potency means the concentration at half of the fitted maximal effect.
SMILES,TDP43 rescue,aSyn rescue,FUS suppressor,Abeta yeast res
Cc1cccc(-n2c(=O)c3ccccc3n(Cc3ccccc3)c2=O)c1,22.4µM*,.,i,i
CCn1c(-c2cccnc2Cl)nc2cc(Cl)c(Cl)cc21,?,28.6%,i,i
CCCCCCCCN1C(=O)[C@@H](CC(=O)N2CCCC2)C[C@@]2(C(=O)OC)C1=C[C@H](C(C)C)O[C@@H]2C1CC1,.,.,12.6µM*,.
Cn1c(/C=C/c2ccc(Cl)cc2)c([N+](=O)[O-])c(=O)n(C)c1=O,17.8µM*,6.0%,i,i
O=C(NNc1ccccc1)c1ccc(Cl)c(Cl)c1,12.6µM*,?,.,i
Cc1cccc(Cn2c(-c3cccs3)nc3ccccc32)c1,18.6%,-31.0%,i,i
Cc1nc2ccccn2c1C(=O)CSc1ccccc1Cl,35.5µM*,8.6%,i,i[9.22 µM]
Cc1cc(Nc2cccc(Cl)c2)nc2ccc(NC(=O)c3cccnc3)cc12,24.4%,.,i,i
Cc1cccc(C)c1NC(=O)[C@H]1CC(=O)O[C@@H]1c1ccccc1,.,.,i,.
O=C(Oc1cc2oc(=O)cc(-c3ccccc3)c2cc1Cl)C1CCCCC1,3.55µM*,4.4%,i,i[9.22 µM]
O=C(Nc1ccc(Cl)c(Cl)c1)N1CCSCC1,12.6µM*,-0.5%,i,i
Cc1ccc(CNc2ncnc3c2nc2n3CCCC2)cc1,2.5%,.,i,i
Cc1cccc(C)c1OCCOC(=O)c1n[nH]c2ccccc12,-11.8%[1.82 µM],2.4%,i,?
C#CCOCCOCCOCCNc1nc(N2CCN(C(=O)[C@H](CCCCN)n3cc([C@@H](N)C(C)CC)nn3)CC2)nc(N2CCN(C(=O)[C@H](CCCCN)n3cc([C@@H](N)C(C)CC)nn3)CC2)n1 (stereo partly specified),.,.,i,.
COC(=O)[C@@]12CCCCC3=C1N(CCC3)C(=O)[C@H]2CC(=O)NCCC(C)C,.,.,i,.
O=C(CSc1nnc(-c2ccncc2)o1)c1cccc([N+](=O)[O-])c1,?,-0.4%,i,i
S=c1[nH]c2ccccc2n2c(=S)[nH]nc12,?,-3.8%,i,i
CCN(CC)C(=O)CC[C@@H]1CC[C@]2(CCCN(C(=O)c3cccnc3)C2)O1,.,.,i,.
CCCN(CC(=O)Nc1ccccc1OC)C(=O)c1ccc(COc2ccccc2)o1,11.2µM*,0.9%,?,i
CC(C)OC(=O)c1cc(Cl)c(=O)n(Cc2ccc(Cl)cc2Cl)c1,25.1µM*,2.8%,i,i
CCOc1ccc(-c2cn(-c3ccc(OC)cc3)c(SC)n2)cc1,12.6µM*,7.3%,i,i
COc1ccc2c(Sc3ccc(Cl)cc3)c(C(=O)N3CCCCC3)[nH]c2c1,1.8%,.,i,?
CC(Nc1cc(N2CCNCC2)ccc1[N+](=O)[O-])c1ccccc1 (stereo unspecified),4.7%,7.8%,.,i
CC(C)(C)OC(=O)/C=C/[C@@H](CCCCl)Sc1ccc(C(C)(C)C)cc1,.,.,i,.
CCCn1c(NC(=O)c2cccc(C)c2C)nc2ccccc21,20µM*,?,i,i
SMILES,TDP43 rescue,aSyn rescue,FUS suppressor,Abeta yeast res
CCOC(=O)c1c(-c2cccc([N+](=O)[O-])c2)csc1NC(=O)C1CC1,20.0%,4.9%,i,i
Clc1ccccc1C1=CC(c2ccco2)n2ncnc2N1 (stereo unspecified),14.1µM*,-3.3%,i,i
CCCC/C=C1/[C@H](c2ccccc2)N(C)C2=N[C@H](c3ccccc3)CC(=O)N21,.,.,i,.
CSc1ccccc1NC(=O)CCS(=O)(=O)c1nc(-c2ccc3c(c2)OCO3)cc(C(F)(F)F)n1,11.2µM*,-3.5%,i,i
Cc1ccc(-c2nc3c4ccccc4ccn3c2Cc2ccccc2)cc1,0.0%,0.0%,?,i
O=C(CN1C(=O)CC(c2ccc(F)cc2)=Nc2ccccc21)NCc1ccccc1Cl,8.5%,.,i,i
COc1ccc(N2CCN(c3nc(-c4cccs4)nc4ccccc34)CC2)cc1,12.6µM*,-8.6%,?,i
COC(=O)c1cc(-c2cc(Cl)cc(Cl)c2)c(=O)n2c1CCC2,.,.,i,.
Cc1ccc(Cl)cc1-n1ncc2c(NC3CCCCC3)ncnc21,12.6µM*,.,i,i
CC1(Cc2ccccc2OC(F)(F)F)C(=O)Nc2ccc(OC(F)(F)F)cc21 (stereo unspecified),-54.6%,2.5%,i,i
Cc1sc2ncnc(N3CCC(C(=O)Nc4cc(S(C)(=O)=O)ccc4Cl)CC3)c2c1C,2.0%,0.2%,i,i
O=C(c1ccncc1)N1CCC(Oc2cccnc2)CC1,.,.,i,.
O=C(CSc1nnc(-c2ccccc2)n1-c1ccc(Cl)cc1)c1ccc(Cl)cc1,.,.,i,.
Cn1c(=O)c(-c2ccccc2)c(O)c2ccccc21,20µM*,6.4%,i,i
N#Cc1ccncc1Sc1ccc(Cl)cc1,17.8µM*,22.1%,i,i
O=C(Nc1ccc(Cl)c(C(F)(F)F)c1)C(=O)N1CCCCC1,17.8µM*,9.7%,.,i
O=C(c1ccc(F)cc1F)N(Cc1ccccn1)CC1CCCO1 (stereo unspecified),.,.,i,.
COc1cc2nc(N3CCOCC3)nc(NC3CCN(Cc4ccccc4)CC3)c2cc1OC,.,8.9%,.,.
Cc1nc(N2CCOCC2)nc(N2CCC(C)CC2)c1[N+](=O)[O-],?,0.4%,i,i
C=C1C(=O)[C@]23C[C@H]1CCC2[C@@]1(C)C(C[C@@H]3O)[C@](C)(C(=O)OC)CC[C@@H]1OC(C)=O (stereo partly specified),?,-81.1%,i,i
CC1CCCCC1NC(=O)COC(=O)c1ccc(N(C)C)cc1 (stereo unspecified),15.8µM*,6.0%,i,i
COc1ccc(CNC(=O)C[C@H]2C[C@H](C(=O)N(C(C)C)C(C)C)[C@@]3(C)c4[nH]c5ccc(Cl)cc5c4CCN3C2=O)cc1OC,12.6µM*,12.7%,?,i
CCOC(=O)c1sc(NC(=O)Nc2ccccc2F)nc1C,15.8%,-0.9%,i,i
Cc1ccc(Nc2ncc(C(=O)N3CCN(c4cccc(Cl)c4)CC3)c3ccccc23)cc1Cl,15.8µM*,.,?,i
Oc1ccccc1/C=N/NC(=S)NC1CC2C=CC1C2 (stereo unspecified),15.9%,24.0%,i,11.2µM*
SMILES,TDP43 rescue,aSyn rescue,FUS suppressor,Abeta yeast res
CCOc1cc(C)c(C(C)C)cc1S(=O)(=O)n1ccnc1CC,20µM*,.,i,i
CCO[C@H]1OC(C(=O)Nc2ccccc2)=C[C@@H](c2ccc(C(F)(F)F)cc2)[C@@H]1CCCO,35.5µM*,?,i,i
CCN(CC)c1nc(C(N)=O)cc(-c2ccccc2)n1,9.8%,20µM*,i,i
COc1cccc(-c2sc3ccc(OC)cc3c2-c2ccc(OCCN(C)C)cc2)c1,-54.5%,-56.6%,31.6µM*,i
COc1ccc2ccccc2c1C=NNC(=O)c1cc(-c2ccc(C)cc2)n[nH]1,.,.,i,.
COc1cc2[nH]c(C(=O)N3CCc4ccccc4C3)cc2c(OC)c1OC,22.4µM*,-16.0%,i,i
Cc1cc(OCC(=O)NNC(=S)NC(=O)c2ccc(Br)o2)ccc1Cl,20µM*,?,i,?
O=C(/C=C/c1ccc(Cl)cc1Cl)N1CCN(c2ccccc2[N+](=O)[O-])CC1,12.6µM*,?,i,i
Cc1ccc(-c2noc(CSc3nnc(C)n3-c3ccc(C)cc3)n2)cc1,0.0%,.,?,i
